Test results reported in PubChem BioAssay (NCI).
This is part of a sample that, as a whole, favours compounds with a hit. Of some 83,000 tested, about 20% had one in any assay.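 A percent growth of 40 corresponds to 60% growth inhibition; 0 means no net growth; -100 means all cells died. Active threshold: below 10.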 The source made the active and inactive calls.

The compounds below were run on OVCAR-8 ovarian (assay: NCI-60 one-dose screen, 48 h (100 = growth as untreated, 0 = no growth, -100 = all killed)). Details: 10 µM.
For `O=C(NO)c1ccc(-c2nc3ccc4[nH]ncc4c3c3c2CCCC3)cc1`, the growth was -16.7% (active). `O=C(CNc1nc(-c2ccccc2)cs1)Nc1ccc(Cl)cc1` was tested, and the growth was -28.8% (active). In the case of `COc1cc2c3c(n(CCCN4CCOCC4)c(=O)c2cc1OC)-c1nc2c(cc1C3=O)OCO2`, the growth is reported as 30.3% (inactive). `Cc1ccc(/C=C/C(=O)c2ccc(NC(=O)CSc3nnc(-c4c[nH]c5ccccc45)n3-c3ccccc3)cc2)c(C)c1` was tested, and the growth was 1.17% (active). `O=C(CN1CCN(c2ncnc3c2cnn3-c2ccccc2)CC1)Nc1nncs1` was tested, and the growth was -21.4% (active). In the case of `CC(=O)Oc1ccccc1C(=O)Oc1ccc(C(=O)/C=C/c2ccncc2)cc1`, the growth is reported as 30.8% (inactive). `O=C(NC(=S)N1CCN(c2ncnc3c2cnn3-c2ccccc2)CC1)c1ccc(Cl)cc1` was tested, and the growth was 38.3% (inactive). `C/C(=N\N=C\c1ccc(N(C)C)cc1)c1ccc2c(c1)Nc1ccccc1S2` was tested, and the growth was 38.5% (inactive). For `COC(=O)C[C@](O)(CCCC(C)(C)O)C(=O)O[C@H]1C(OC)=C[C@@]23CCC(=O)N2CCc2cc4c(cc2[C@@H]13)OCO4`, the growth was 107% (inactive). For `CN1CCN(Cc2ccc(NC(=O)c3cncc(C#Cc4cnc5ccc(N[C@H]6CCOC6)nn45)c3)cc2C(F)(F)F)CC1`, the growth was -94.4% (active). In the case of `CCOc1ccc(/C=N/NC(=O)Cn2nc(Cc3ccc([N+](=O)[O-])cc3)c3onc(C)c3c2=O)cc1`, the growth is reported as -16.5% (active). For `CN1CCN(c2ccc(C(=O)/C=C/c3ccc(OC(F)F)cc3)cc2)CC1`, the growth was 44.8% (inactive). For `COc1ccc(C2N(c3ccc(Br)cc3)N=C(C(C)=O)N2[C@H]2[C@H](OC(C)=O)O[C@H](COC(C)=O)[C@@H](OC(C)=O)[C@@H]2OC(C)=O)cc1` (some centres undefined), the growth was 78% (inactive). For `CCOC(=O)C1=C(N)N(c2ccccc2)C2=C(C(=O)CC(C)(C)C2)C1c1ccc(Cl)cc1` (centres undefined), the growth was 61.1% (inactive). With `CCCn1c(=O)c2[nH]c(-c3ccc(OCc4nc5ccc(F)cc5[nH]4)cc3)nc2n(CCC)c1=O` the growth was -41.3% (active). `Cc1ccc(/C(CSc2nnc(-c3c[nH]c4ccccc34)n2-c2ccccc2)=N/O)cc1` was tested, and the growth was -27.8% (active). `CN1CCN(c2ccc(C(=O)/C=C/c3cc(C(F)(F)F)ccc3Cl)cc2)CC1` was tested, and the growth was -51.5% (active). In the case of `COc1ccc(C(=O)Nc2sc3c(c2C#N)CCC(=O)C3)cc1C(F)(F)F`, the growth is reported as 2.79% (active). `Cc1ccc(/C=C/C(=O)c2ccc(NC(=O)CSc3nnc(-c4c[nH]c5ccccc45)n3-c3ccccc3)cc2)cc1` was tested, and the growth was 96.4% (inactive). For `COc1ccc(Nc2nc(N)n(Cc3cccc(Br)c3)n2)cc1`, the growth was 26.2% (inactive). With `O=C1CCC(N2Cc3cc(NC(=O)COc4ccccc4)ccc3C2=O)C(=O)N1` (centres undefined) the growth was 47.8% (inactive). For `O=C(/C=C/Nc1ccccc1)c1ccc2c(c1)Nc1ccccc1S2`, the growth was 33.5% (inactive). In the case of `COc1cc2c(c(OC)c1OC)C(=O)CC(c1cccc(NC(=O)c3cccc(N)c3)c1)O2` (centres undefined), the growth is reported as 55% (inactive). For `Cc1noc2c(Cc3ccc([N+](=O)[O-])cc3)nn(CC(=O)N/N=C/c3ccc(Br)cc3)c(=O)c12`, the growth was 48.9% (inactive). `COc1ccc(-c2nc(Nc3ccccc3S(N)(=O)=O)c3ccccc3n2)cc1` was tested, and the growth was -27% (active). In the case of `COc1cc(/C=C/C(=O)c2ccc(NC(=O)CSc3nnc(-c4c[nH]c5ccccc45)n3-c3ccccc3)cc2)cc(OC)c1OC`, the growth is reported as 50.1% (inactive). For `O=C(CSc1nnc(-c2ccc3nc(-c4ccc(Cl)cc4)[nH]c3c2)o1)Nc1ccc(Br)cc1`, the growth was -43.5% (active). In the case of `Cc1ccn2c(C(=O)c3ccccc3)cc(-c3cc(-c4ccc(N(C)C)cc4)c(C#N)c(N)n3)c2c1`, the growth is reported as 15.1% (inactive). For `O=C1c2ccccc2C(=O)c2c1c(C(=O)c1ccc(Cl)cc1)n1c2ccc2c3ccccc3ccc21`, the growth was 103% (inactive). `Cn1c(O)c(N=Nc2nc(-c3cc4ccccc4oc3=O)cs2)c2cc(Br)ccc21` was tested, and the growth was 79.2% (inactive). With `Cn1cc(-c2cc(N)n3nc(-c4c[nH]c5ccc(Br)cc45)cc3n2)c2cccnc21` the growth was -68.8% (active). With `COc1ccc2c3nc4cc(C)c(C)cc4nc3n(CCN(C)C)c2c1` the growth was -56.4% (active). For `O=C(CSc1nnc(-c2c[nH]c3ccccc23)n1-c1ccccc1)c1ccc(Br)cc1`, the growth was 43.5% (inactive). In the case of `OCc1[nH]nc2cc(Nc3ncc4ccc(Br)c(OC5CCC(O)CC5)c4n3)ccc12` (centres undefined), the growth is reported as 8.63% (active). In the case of `Cc1cc(C)nc(NS(=O)(=O)c2ccc(N/C(N)=N/c3nccc(-c4ccccc4)n3)cc2)n1`, the growth is reported as 77.7% (inactive). `N#Cc1c(NC(=O)c2ccc(C(O)(C(F)(F)F)C(F)(F)F)cc2)sc2c1CCC(=O)C2` was tested, and the growth was -7.08% (active). With `N#Cc1ccc(-c2nn(-c3ccc(C(=O)O)cc3)cc2CNc2cc(Cl)cc(C(F)(F)F)c2)cc1` the growth was 20.1% (inactive).

Each compound was assayed on OVCAR-5 ovarian in the same assay as above. Details: 10 µM.
`O=C(NO)c1ccc(-c2nc3ccc4[nH]ncc4c3c3c2CCCC3)cc1` was tested, and the growth was -1.66% (active). `O=C(CNc1nc(-c2ccccc2)cs1)Nc1ccc(Cl)cc1` was tested, and the growth was -95.4% (active). In the case of `COc1cc2c3c(n(CCCN4CCOCC4)c(=O)c2cc1OC)-c1nc2c(cc1C3=O)OCO2`, the growth is reported as 37.2% (inactive). `Cc1ccc(/C=C/C(=O)c2ccc(NC(=O)CSc3nnc(-c4c[nH]c5ccccc45)n3-c3ccccc3)cc2)c(C)c1` was tested, and the growth was 77.3% (inactive). With `O=C(CN1CCN(c2ncnc3c2cnn3-c2ccccc2)CC1)Nc1nncs1` the growth was -4.09% (active). In the case of `CC(=O)Oc1ccccc1C(=O)Oc1ccc(C(=O)/C=C/c2ccncc2)cc1`, the growth is reported as 62.7% (inactive). `O=C(NC(=S)N1CCN(c2ncnc3c2cnn3-c2ccccc2)CC1)c1ccc(Cl)cc1` was tested, and the growth was 83.8% (inactive). For `C/C(=N\N=C\c1ccc(N(C)C)cc1)c1ccc2c(c1)Nc1ccccc1S2`, the growth was 57.4% (inactive). In the case of `COC(=O)C[C@](O)(CCCC(C)(C)O)C(=O)O[C@H]1C(OC)=C[C@@]23CCC(=O)N2CCc2cc4c(cc2[C@@H]13)OCO4`, the growth is reported as 102% (inactive). In the case of `CN1CCN(Cc2ccc(NC(=O)c3cncc(C#Cc4cnc5ccc(N[C@H]6CCOC6)nn45)c3)cc2C(F)(F)F)CC1`, the growth is reported as -72% (active). `CCOc1ccc(/C=N/NC(=O)Cn2nc(Cc3ccc([N+](=O)[O-])cc3)c3onc(C)c3c2=O)cc1` was tested, and the growth was 43.8% (inactive). `CN1CCN(c2ccc(C(=O)/C=C/c3ccc(OC(F)F)cc3)cc2)CC1` was tested, and the growth was 80.3% (inactive). `COc1ccc(C2N(c3ccc(Br)cc3)N=C(C(C)=O)N2[C@H]2[C@H](OC(C)=O)O[C@H](COC(C)=O)[C@@H](OC(C)=O)[C@@H]2OC(C)=O)cc1` (some centres undefined) was tested, and the growth was 85.6% (inactive). In the case of `CCOC(=O)C1=C(N)N(c2ccccc2)C2=C(C(=O)CC(C)(C)C2)C1c1ccc(Cl)cc1` (centres undefined), the growth is reported as 57.6% (inactive). For `CCCn1c(=O)c2[nH]c(-c3ccc(OCc4nc5ccc(F)cc5[nH]4)cc3)nc2n(CCC)c1=O`, the growth was 43.3% (inactive). `Cc1ccc(/C(CSc2nnc(-c3c[nH]c4ccccc34)n2-c2ccccc2)=N/O)cc1` was tested, and the growth was -48.9% (active). `CN1CCN(c2ccc(C(=O)/C=C/c3cc(C(F)(F)F)ccc3Cl)cc2)CC1` was tested, and the growth was -91% (active). In the case of `COc1ccc(C(=O)Nc2sc3c(c2C#N)CCC(=O)C3)cc1C(F)(F)F`, the growth is reported as 35.3% (inactive). `Cc1ccc(/C=C/C(=O)c2ccc(NC(=O)CSc3nnc(-c4c[nH]c5ccccc45)n3-c3ccccc3)cc2)cc1` was tested, and the growth was 103% (inactive). `COc1ccc(Nc2nc(N)n(Cc3cccc(Br)c3)n2)cc1` was tested, and the growth was 21.7% (inactive). For `O=C1CCC(N2Cc3cc(NC(=O)COc4ccccc4)ccc3C2=O)C(=O)N1` (centres undefined), the growth was 83.3% (inactive). In the case of `O=C(/C=C/Nc1ccccc1)c1ccc2c(c1)Nc1ccccc1S2`, the growth is reported as 87.7% (inactive). For `COc1cc2c(c(OC)c1OC)C(=O)CC(c1cccc(NC(=O)c3cccc(N)c3)c1)O2` (centres undefined), the growth was 123% (inactive). For `Cc1noc2c(Cc3ccc([N+](=O)[O-])cc3)nn(CC(=O)N/N=C/c3ccc(Br)cc3)c(=O)c12`, the growth was 96.9% (inactive). For `COc1ccc(-c2nc(Nc3ccccc3S(N)(=O)=O)c3ccccc3n2)cc1`, the growth was 48% (inactive). For `COc1cc(/C=C/C(=O)c2ccc(NC(=O)CSc3nnc(-c4c[nH]c5ccccc45)n3-c3ccccc3)cc2)cc(OC)c1OC`, the growth was 108% (inactive). With `O=C(CSc1nnc(-c2ccc3nc(-c4ccc(Cl)cc4)[nH]c3c2)o1)Nc1ccc(Br)cc1` the growth was 39.5% (inactive). In the case of `Cc1ccn2c(C(=O)c3ccccc3)cc(-c3cc(-c4ccc(N(C)C)cc4)c(C#N)c(N)n3)c2c1`, the growth is reported as 83.4% (inactive). In the case of `O=C1c2ccccc2C(=O)c2c1c(C(=O)c1ccc(Cl)cc1)n1c2ccc2c3ccccc3ccc21`, the growth is reported as 115% (inactive). In the case of `Cn1c(O)c(N=Nc2nc(-c3cc4ccccc4oc3=O)cs2)c2cc(Br)ccc21`, the growth is reported as 86.5% (inactive). For `Cn1cc(-c2cc(N)n3nc(-c4c[nH]c5ccc(Br)cc45)cc3n2)c2cccnc21`, the growth was -87.4% (active). `COc1ccc2c3nc4cc(C)c(C)cc4nc3n(CCN(C)C)c2c1` was tested, and the growth was 24.5% (inactive). In the case of `O=C(CSc1nnc(-c2c[nH]c3ccccc23)n1-c1ccccc1)c1ccc(Br)cc1`, the growth is reported as 58.3% (inactive). For `OCc1[nH]nc2cc(Nc3ncc4ccc(Br)c(OC5CCC(O)CC5)c4n3)ccc12` (centres undefined), the growth was -17.9% (active). For `Cc1cc(C)nc(NS(=O)(=O)c2ccc(N/C(N)=N/c3nccc(-c4ccccc4)n3)cc2)n1`, the growth was 76.1% (inactive). For `N#Cc1c(NC(=O)c2ccc(C(O)(C(F)(F)F)C(F)(F)F)cc2)sc2c1CCC(=O)C2`, the growth was -60.8% (active). In the case of `N#Cc1ccc(-c2nn(-c3ccc(C(=O)O)cc3)cc2CNc2cc(Cl)cc(C(F)(F)F)c2)cc1`, the growth is reported as 59.8% (inactive).
